Shown are actives, neighbours in structure and some others; about 1.4% of the full set was active somewhere.
AmpC no deterg – qHTS Inhibitors of AmpC Beta-Lactamase (assay without detergent); P00811; Potency, µM (titrated, usually from 57.1 µM), actives largely listed as inhibitors; 330,000 compounds, 0.52% hits; AmpC nitrocefin hydrolysis, absorbance 480 nm, 0.0001% Triton; further: nearly all actives have a fitted effect of over 20% in size
Target sequence (P00811 whole entry, looked up): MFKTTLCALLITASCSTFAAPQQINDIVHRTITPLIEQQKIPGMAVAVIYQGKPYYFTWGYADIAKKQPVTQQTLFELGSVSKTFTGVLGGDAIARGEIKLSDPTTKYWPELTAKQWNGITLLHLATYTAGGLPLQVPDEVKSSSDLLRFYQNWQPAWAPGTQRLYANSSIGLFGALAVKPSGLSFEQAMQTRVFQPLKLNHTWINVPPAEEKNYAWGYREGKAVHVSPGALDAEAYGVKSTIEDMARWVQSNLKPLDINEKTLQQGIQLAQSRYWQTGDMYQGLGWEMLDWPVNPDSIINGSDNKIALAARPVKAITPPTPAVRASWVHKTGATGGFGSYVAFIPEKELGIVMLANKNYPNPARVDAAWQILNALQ
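AmpC (5.3 nM in the dispensed reagent) in 20 mM phosphate pH 7.0 with 0.01% (detergent screen) or 0.0001% Triton X-100 was preincubated with compounds for 15 min at room temperature. Nitrocefin was then added from an 800 uM solution, and hydrolysis was followed at 480 nm.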
Giardia FBPA inh – qHTS Assay for Inhibitors of Fructose-1,6-bisphosphate Aldolase from Giardia Lamblia; purified Giardia FBPA; Potency, µM (series often up to 59.6 µM), hits mostly inhibitors; AID 2451, 2010; 290,000 compounds, 0.71% hits; further: nearly all actives have a fitted effect of over 55% in size
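40 nM FBPA preincubated 10 min at RT with compound (up to 57.5 uM final), then substrate plus GAPDH/TPI/NAD/arsenate coupling and diaphorase/resazurin added. Fluorescence read after 20 min at RT, 525/598 nm.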
AmpC detergent – qHTS Inhibitors of AmpC Beta-Lactamase (assay with detergent); P00811; AmpC hydrolysis of nitrocefin, absorbance 480 nm, 0.01% Triton; Potency, µM (doses to about 114 µM), actives largely listed as inhibitors; 370,000 compounds, 0.041% hits; AID 485294, 2010; further: nearly all actives have a fitted effect of over 25% in size
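20 mM phosphate pH 7.0 + 0.01% (detergent screen) or 0.0001% Triton X-100; 5.3 nM AmpC reagent; cpd preinc 15 min RT; nitrocefin (800 uM stock) to start; A480 q20 s × 4 min; Activity was normalised to no-enzyme and no-compound control wells.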
NS1 inh – qHTS Assay for Inhibitors of Influenza NS1 Protein Function. 270,000 compounds, 0.4% hits. Potency, µM (series often up to 46.1 µM); calls by dose curve; further: actives are rising curves; nearly all actives have a fitted effect of over 50% in size
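Growth recovery, yeast-based: influenza A NS1 expressed in S. cerevisiae causes slow growth, and suppressors are detected by OD600. The parent strain without NS1 is used as positive control.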
SARS PLpro yeast – qHTS of Yeast-based Assay for SARS-CoV PLP; S. cerevisiae expressing SARS-CoV PLpro, growth rescue; Potency, µM (series often up to 32.9 µM), hits mostly activators; 330,000 compounds, 0.19% hits; AID 485353, 2010; calls by dose curve; further: nearly all actives have a fitted effect of over 55% in size
Large screens that a line does not name were inactive; ! = not active in a repeat. Unless noted, the call rests on the fitted dose curve; in most records, active means well fitted curve in the direction sought with a large enough effect; inconclusive means small, poorly fitted or top-dose-only effect, or another doubt; inactive means no such curve, though single readings can be large; an effect the other way counts as inactive or inconclusive.

CC1=C(c2ccccc2)[N+](=O)C2(CCCC2)N1[O-]	none
CNc1ccccc(C(=O)/C=C/c2ccccc2OC)c1=O	Giardia FBPA inh 11.2µM
COc1ccc([C@H]2[C@H](C(=O)C(C)(C)C)N3N=Cc4ccccc4C3C23C(=O)OC(C)(C)OC3=O)cc1 (stereo not given in full)	none
CCOc1ccc2nc(SC3CC(=O)N(c4cccc(OC)c4)C3=O)sc2c1 (stereo not given)	AmpC no deterg 8.91µM
Cc1cccc(-n2cnc3c(c2=O)c2nc4ccccc4nc2n3Cc2ccco2)c1	AmpC detergent inconclusive
O=c1/c(=C/c2cn(-c3ccccc3)nc2-c2ccc(F)cc2)sc2nc3ccccc3n12	none
Cc1ccc(CNc2c(C)c(C)nc3nncn23)cc1	none (no result: AmpC no deterg, Giardia FBPA inh, NS1 inh, SARS PLpro yeast)
O=C(O)c1cccc(CN2CCCCC2)c1	none (no result: AmpC no deterg, Giardia FBPA inh, AmpC detergent, SARS PLpro yeast)
CCOC(=O)c1sc(NCc2ccco2)c(-c2nc3ccccc3s2)c1N	AmpC no deterg 11µM, AmpC detergent inconclusive
O=C(Cn1nc(Cc2cccnc2)c2ccccc2c1=O)Nc1ccc2c(c1)OCO2	AmpC no deterg 10µM
Cc1cc(C)n(C(=O)CSc2nc3ccccc3o2)n1	AmpC detergent 28.2µM
O=c1ccc2ccc(O)c(O)c2o1	Giardia FBPA inh 9.98µM (no result: AmpC no deterg, AmpC detergent, SARS PLpro yeast)
N#Cc1c(N)sc(=S)c2c1CCCCC2	Giardia FBPA inh 10µM, NS1 inh inconclusive
Cc1cc(O)c(C=O)c2c1C(=O)Oc1c(CO)c(O)c3c(c1O2)C(O)OC3=O (stereo not given)	Giardia FBPA inh inconclusive, AmpC detergent 50.1µM
NC(=O)c1c(NC(=O)CSc2nnc(-c3ccco3)n2-c2ccccc2)sc2c1CCC2	NS1 inh 1.41µM
O=S(=O)(c1ccccc1)c1nc(-c2ccccc2)oc1NCc1cccnc1	none
CCOc1cc(C(C(=O)NCC2CCCO2)N(C(=O)Cn2nnc3ccccc32)c2ccccc2OC)ccc1O (stereo not given)	none
NS(=O)(=O)c1ccc(N=Nc2c[nH]c(=O)c(O)c2)cc1	Giardia FBPA inh 7.1µM
CCC1=NN2C(=N)/C(=C\c3cccn3-c3ccc(C)cc3C)C(=O)N=C2S1	AmpC no deterg 25.1µM, AmpC detergent inconclusive (no result: NS1 inh)
CCCNC(=O)CS(=O)(=O)Cc1nc(-c2ccccc2C)oc1C	AmpC no deterg 3.55µM
O=[N+]([O-])c1ccccc1S(=O)(=O)N1CCN(Cc2ccccc2)CC1	none
C=CCn1c(=NC(=O)C2CCCCC2)sc2cc(NC(C)=O)ccc21	AmpC no deterg 4µM, AmpC detergent inconclusive
Cc1ccc(CN(Cc2ccco2)C(=O)c2ccccc2Br)o1	none (no result: AmpC no deterg, Giardia FBPA inh, NS1 inh, SARS PLpro yeast)
COc1ccc2c(c1)OC[C@H]1[C@H]2N2C(=O)c3cc(C)ccc3NC(=O)[C@@]2(C)[C@H]1c1ccccc1	none (no result: Giardia FBPA inh, AmpC detergent, NS1 inh)
Oc1cccc(/C=N/Nc2ncnc3c2ncn3Cc2ccccc2)c1	none
CC1CCC(NC(=O)c2cccc(S(=O)(=O)N3CCN(c4ccccc4)CC3)c2)CC1 (stereo not given)	none (no result: Giardia FBPA inh, NS1 inh)
CCOC(=O)C1=C(c2ccccc2)N=c2s/c(=C\c3ccco3)c(=O)n2C1c1cccs1 (stereo not given)	AmpC no deterg 13µM, Giardia FBPA inh inconclusive
CC1Cc2nc(SCC(=O)N3CCN(c4ccccc4)CC3)n(CCc3ccccc3)c(=O)c2S1 (stereo not given)	AmpC no deterg 3.55µM, NS1 inh inconclusive
Cc1cc(-n2c(C)cc(C(=O)CN3C(=O)NC4(CCCCC4)C3=O)c2C)no1	none
O=S(=O)(NCc1cn2ccsc2n1)c1ccc(Oc2ccccc2)cc1	AmpC no deterg 3.98µM
OCCC1CCCCN1CC(O)COCc1ccc(Cl)cc1 (stereo not given)	Giardia FBPA inh inconclusive
C[C@H](Oc1ccccc1)C(=O)N[C@@H]1C(=O)N2[C@@H]1SC(C)(C)[C@@H]2C(=O)O	none (no result: AmpC no deterg, AmpC detergent, NS1 inh, SARS PLpro yeast)
O=[N+]([O-])c1ccc2c(c1)N([O-])C1(CCCCC1)[N+]2=O	Giardia FBPA inh 7.92µM
CCn1c(CCCNC(=O)c2ccc(F)cc2)nc2ccccc21	AmpC no deterg 35.5µM, AmpC detergent inconclusive
